Screening results deposited in PubChem by National Center for Advancing Translational Sciences (NCATS).
Most compounds without a hit are left out; they make up all but 19% or so of the library.
TDP1 cell noCPT = qHTS for Inhibitors of human tyrosyl-DNA phosphodiesterase 1 (TDP1): qHTS in cells in absence of CPT | DT40 Tdp1-/- hTDP1 cells, no CPT, ATP luminescence, 48 h | Potency, µM (series often up to 46.2 µM), for inactives: at the top dose activity change, negative = growth inhibition, hits mostly inhibitors | 420,000 tested, 15% active; also: potency is read from the fitted curve at half-maximal effect; nearly all actives have a fitted effect of over 55% in size
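Cells were dispensed at 400 per well, compounds added by pin tool, plates incubated ≥48 hr at 37 °C, then CellTiter-Glo added for 30 min at room temperature before luminescence reading. Line: DT40 Tdp1-/- complemented with hTDP1; camptothecin omitted.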
HT1080-NT tox = qHTS for induction of synthetic lethality in tumor cells producing 2HG: qHTS for the HT-1080-NT fibrosarcoma cell line; Potency, µM (titrated, usually from 46.1 µM), inactives show at the top dose activity, negative = less viability, hits mostly cytotoxic; HT-1080-NT fibrosarcoma viability, CellTiter-Glo ATP luminescence, 48 h; 360,000 tested, 1.6% active; AID 686970, 2013;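 also: NT is the 2HG producing partner of a matched IDH1 knockdown line; potency is read from the fitted curve at half-maximal effect; 0% = DMSO-treated cells and -100% = media-only wells without cells; nearly all actives have a fitted effect of over 55% in size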
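Viability of the 2HG-overproducing fibrosarcoma line after 48 hours of compound exposure at 37 degrees C was determined by luminescence with CellTiter-Glo, and concentration-effect curves were then fitted and categorized.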
HT1080 IDH1KD tx = qHTS for induction of synthetic lethality in tumor cells producing 2HG: qHTS for the HT-1080-IDH1KD cell line. HT-1080 IDH1 knockdown viability, ATP luminescence, 48 h. Potency, µM (top dose mostly 46.1 µM), without a hit: top-dose activity, negative = toxicity, most hits filed as cytotoxic. 360,000 tested, 2% active. AID 686971, 2013;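 also: potency is read from the fitted curve at half-maximal effect; 0% = DMSO wells and -100% = cell-free medium wells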
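% activity derives from luminescence (CellTiter-Glo), normalised to DMSO and no-cell wells. HT-1080-IDH1KD cells, 750/well, had 48 h compound exposure at 37 °C.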
TDP1 cell CPT = qHTS for Inhibitors of human tyrosyl-DNA phosphodiesterase 1 (TDP1): qHTS in cells in presence of CPT; AID 686979, 2013; Potency, µM (titrated, usually from 46.2 µM), inactives show at the highest dose activity change, negative = growth inhibition, hits mostly inhibitors; 420,000 tested, 12% active; chicken DT40 Tdp1-/-;hTDP1 cells + 20 nM CPT, ATP luminescence, 48 h; also: potency is read from the fitted curve at half-maximal effect; nearly all actives have a fitted effect of over 55% in size
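Cell growth measured by CellTiter-Glo luminescence after a minimum 48 h, 37 C compound exposure with 20 nM CPT in Tdp1-knockout DT40 cells stably expressing hTDP1, seeded 400/well; qHTS titration format.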
IL1B secr inh = qHTS for Inhibitors of Inflammasome Signaling: IL-1-beta AlphaLISA Primary Screen | THP-1 LPS/ATP IL-1B secretion, AlphaLISA, 16 h; hits give low values | activity change, % at 57.5 µM | 360,000 tested, 4.7% active; in the data active = activity change below about -50%; inconclusive = mostly about -30% to -49%
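Secreted IL-1B measured by AlphaLISA bead assay after 16 h compound exposure of THP-1 cells; compounds (final up to 57.5 uM) added 1 h before LPS (250 ng/mL) and ATP (1.25 mM) stimulation; lower signal means less secretion.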
Starred values were filed as active, the others as inactive; i = inactive; ? = inconclusive; . = not tested or not shown; ! = not active in a repeat; [ ] = dose if it differs, or a comment. Unless noted, calls follow the shape of the dose curve; as a rule, active = well fitted curve in the direction sought with a large enough effect; inconclusive = small, poorly fitted or top-dose-only effect, or another doubt; inactive = no such curve, though single readings can be large; an effect the other way counts as inactive or inconclusive. Unless noted, % is scaled to controls: 0 for no effect and ±100 for the full control effect.

SMILES | TDP1 cell noCPT | HT1080-NT tox | HT1080 IDH1KD tx | TDP1 cell CPT | IL1B secr inh
CCOc1ccc2oc(-c3ccccc3)c(C(=O)N3CCN(C)CC3)c2c1 | ? | -9% | -7% | 23µM* | -11
CC1CCC(NC(=O)c2ccc3c(c2)N(Cc2ccccc2F)C(=O)c2ccccc2S3=O)CC1 (configuration not stated) | -23% | . | . | ? | .
Cc1ccc(-c2onc(C)c2C)cc1S(=O)(=O)N1CCc2ccccc21 | 23µM* | . | . | 13µM* | .
Cc1ccccc1-n1sc2cc(F)ccc2c1=O | 2.6µM* | 18µM* | 21µM* | 1.8µM* | -105*
Cc1cccc(C)c1-n1c(C)cc(/C=N/NC(N)=S)c1C | 8.2µM* | ? | ? | 7.3µM* | 80
Cc1cc(OC(C)C(=O)N2CCC(c3nc4ccccc4o3)CC2)ccc1Cl (configuration not stated) | 15µM* | . | . | 23µM* | .
COC(=O)c1ccc(NC(=O)Nc2cccc(F)c2)cc1 | ? | ? | ? | ? | -92*
Cc1c(NC(=O)c2nn3c(C(F)(F)F)cc(-c4ccccc4)nc3c2Cl)c(=O)n(-c2ccccc2)n1C | ? | 19% | 0% | -2% | -51*
C/C(Cl)=C\COc1cc(C)nc2c(Br)cccc12 | 29µM* | 1% | -9% | -2% | 6
COC(=O)Nc1ccc(S(=O)(=O)NC2CCS(=O)(=O)C2)cc1 (configuration not stated) | -17% | 28% | 10% | -6% | 24
CSCCC(NC(=O)c1ccccc1Cl)C(=O)NCC(c1cccs1)N(C)C (configuration not stated) | -3% | 6% | 4% | -4% | 1
CC1CCCC(NC(=O)COC(=O)/C=C/c2ccc([N+](=O)[O-])cc2)C1C (configuration not stated) | -26% | 4% | 12% | ? | 8
COc1ccc(S(=O)(=O)N(C)C[C@H]2Oc3c(NC(=O)C4CC4)cccc3C(=O)N([C@H](C)CO)C[C@@H]2C)cc1 | -15% | 0% | -17% | 16µM* | 15
Cc1[nH]n(-c2ccccc2)c(=O)c1/C=N\NC(=O)C1COc2ccccc2O1 (configuration not stated) | 5.2µM* | ? | ? | 3.3µM* | 19
O=C(O)c1cccc2c1C(=O)c1ccc(-c3ccc(F)cc3F)cc1S2(=O)=O | -3% | 11% | 5% | 3% | 17
CCn1c(CN2CCCCC2)nc2cc(NC(=O)COc3ccccc3C(C)(C)C)ccc21 | -19% | . | . | -14% | .
COc1ccccc1OCC(=O)Nc1sc2c(c1C(=O)NCC1CCCO1)CCC2 (configuration not stated) | ? | 3% | -7% | ? | -24
CN(CCOc1ccccc1)CC(=O)Nc1cccc(Br)c1 | ? | 0% | -11% | 8% | 5
CCNC(=O)C1(C)CCN(Cc2csc(-c3ccccc3)n2)C1 (configuration not stated) | 12µM* | -22% | 0% | ? | -17
Cc1c(C(=O)N2CCCC(c3ccccc3)C2)sc2ncnc(NCCc3ccccn3)c12 (configuration not stated) | -14% | . | . | 16%[9.04 µM] | .
O=C(Nc1ccccc1Sc1ccccc1)c1cnn2c1NC(=C1CC1)C=C2C(F)(F)F | ? | 0% | 4% | ? | .
COc1ccc(CN2CCN(C(=O)c3c(-c4ccccc4)noc3C)CC2)cc1F | 23µM* | -5% | -3% | ? | 21
CCOc1ccc(S(=O)(=O)N2CCN=C2c2ccccc2)c(C)c1C | 23µM* | -21% | -21% | 16µM* | i
O=c1cc(-c2ccc([N+](=O)[O-])cc2)c2cc3c(cc2[nH]1)OCCO3 | 10µM* | 22% | -29% | ? | ?
CN1[C@@H]2CC[C@H]1CC(OC(c1ccccc1)c1ccccc1)C2 (some centres not stated) | 21µM*! | . | . | 7.5µM* | .
SMILES | TDP1 cell noCPT | HT1080-NT tox | HT1080 IDH1KD tx | TDP1 cell CPT | IL1B secr inh
O=C(NNS(=O)(=O)c1ccc([N+](=O)[O-])cc1)c1cnn(-c2ccccc2)c1-n1cccc1 | 0.46µM* | 3% | 6% | 0.46µM* | 6
CCOCCCNC(=S)N1CCCN(c2nc3c(C)c(C)ccc3cc2C#N)CC1 | ? | -16% | -12% | ? | ?
COc1cc2c(c(OC)c1OC)-c1ccc(NC(=O)c3ccccc3)c(=O)cc1[C@@H](NC(C)=O)CC2 | -9% | 0% | 0% | 3% | 4
CC(C(=O)N/N=C/c1ccc(N(C)C)c(Br)c1)N(c1ccccc1)S(C)(=O)=O (configuration not stated) | 9.2µM* | -12% | 4%[9.24 µM] | ? | -7
COc1ccc(N2C(=O)CC(Sc3nc4ccccc4s3)C2=O)cc1OC (configuration not stated) | 2.9µM* | -6% | 1% | 4.6µM* | 47
O=c1[nH][nH]c2cc(=O)n(-c3ccc(Cl)cc3)nc12 | -12% | -4% | -10% | -24% | 22
Cc1nn(-c2ccccc2)nc1CNC(=O)c1ncoc1-c1ccccc1 | ? | ? | ? | -20% | 28
N#C/C(=C\c1ccccc1)C(=O)NC1CC1 | 5% | 0% | 0% | -16% | 41
COc1cc(C(=O)Nc2nc3ccc(S(=O)(=O)N4CCOCC4)cc3s2)cc(OC)c1OC | -26% | -5% | -7% | ? | 22
Cc1ccccc1C(=O)Nc1cccc(C(=O)OCc2cc(=O)n3ccsc3n2)c1 | -28% | . | . | -22% | .
Cn1c2c(c(=O)n3ncnc13)CCCC2 | 0% | 15% | 9% | 13% | 9
COC(=O)c1ccc(NC(=O)CSc2nc3cccnc3n2C)cc1 | 16µM* | -4% | -28% | ? | -2
O=C(NCCNC(=O)c1ccc(Cl)cc1Cl)c1ccc(Cl)cc1Cl | -8% | 3% | 15% | ? | 40
COc1cccc(-c2cnc(C(O)c3c(C)cccc3C)[nH]2)c1 (configuration not stated) | ? | 5% | 6% | ? | 13
CCCCn1c(CCNC(=O)CCC)nc2ccccc21 | ? | 11% | 4% | -24% | -5
COc1cc2cc(CCOC(=O)c3ccc(C#N)cc3)oc(=O)c2cc1OC | -30% | 4% | 6% | ? | -3
N#C/C(=C/c1cn(-c2ccccc2)nc1-c1cccc(S(=O)(=O)N2CCCC2)c1)C(=O)NCc1ccco1 | 12µM* | 1% | -22% | 13µM* | -2
N#Cc1cccc(Nc2c3c(nc4ccccc24)CCC3)c1 | ? | -27% | ? | ? | -59*
